Results taken from PubChem BioAssay AID1159580 (chemical genetic matrix, 2015).
The campaign covered roughly 5,500 compounds. About 2,000 (36%) were called active. Inconclusive results (about 18%) are left out. Cut-off read from the data, not from the text of the source: active = normalized growth mostly below about 0.91 (no sharp cut-off); inconclusive = no clear call, values can overlap the other calls; inactive = mostly above about 0.92. Some of the results follow.

Test: chemical genetic growth profiling, strain panel (AID 1159580);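 note: tested at 20 µM; growth read once vehicle control cultures reached saturation at 30 °C; 1 = growth at the plate median or of vehicle wells; lower values mean less growth of the strain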
Settings: growth OD

Measured: normalized growth

CC(C)(S)[C@@H](N)C(=O)O
inactive: S. cerevisiae deletion strains, locus YJR043C, strain POL32, hits give low values 1 | S. cerevisiae deletion strains, locus YJR066W, strain TOR1, hits give low values 0.952 | S. cerevisiae deletion strains, locus YKL009W, strain mrt4, hits give low values 0.988 | S. cerevisiae deletion strains, locus YKL068W, hits give low values 0.995 | S. cerevisiae deletion strains, locus YKL085W, strain MDH1 (second series), hits give low values 0.993 | S. cerevisiae deletion strains, locus YKL085W, strain MDH1, hits give low values 0.993 | S. cerevisiae deletion strains, locus YKL160W, strain elf1, hits give low values 1.03 | S. cerevisiae deletion strains, locus YKL190W, strain CNB1, hits give low values 0.999 | S. cerevisiae deletion strains, locus YKR001C, strain vps1, hits give low values 0.988 | S. cerevisiae deletion strains, locus YKR026C, strain gcn3, hits give low values 0.994 | S. cerevisiae deletion strains, locus YKR091W, strain srl3, hits give low values 1 | S. cerevisiae deletion strains, locus YLL001W, strain dnm1, hits give low values 1.02 | S. cerevisiae deletion strains, locus YLL026W, hits give low values 1.01 | S. cerevisiae deletion strains, locus YLL041C, strain sdh2, hits give low values 1 | S. cerevisiae deletion strains, locus YLR027C, strain aat2, hits give low values 0.995 | S. cerevisiae deletion strains, locus YLR039C, strain RIC1, hits give low values 1.02 | S. cerevisiae deletion strains, locus YLR058C, strain SHM2, hits give low values 1.01 | S. cerevisiae deletion strains, locus YLR102C, strain apc9, hits give low values 0.992 | S. cerevisiae deletion strains, locus YLR113W, strain HOG1, hits give low values 0.99 | S. cerevisiae deletion strains, locus YLR221C, strain rsa3, hits give low values 1 | S. cerevisiae deletion strains, locus YLR258W, strain gsy2, hits give low values 1 | S. cerevisiae deletion strains, locus YLR262C, strain YPT6 (second series), hits give low values 1.02 | S. cerevisiae deletion strains, locus YLR262C, strain YPT6, hits give low values 1 | S. cerevisiae deletion strains, locus YLR268W, strain sec22, hits give low values 0.969 | S. cerevisiae deletion strains, locus YLR320W, strain mms22, hits give low values 1.04 | S. cerevisiae deletion strains, locus YLR330W, strain CHS5, hits give low values 1.01 | S. cerevisiae deletion strains, locus YLR342W, strain FKS1 (second series), hits give low values 1.03 | S. cerevisiae deletion strains, locus YLR342W, strain FKS1, hits give low values 1.01 | S. cerevisiae deletion strains, locus YLR357W, strain rsc2, hits give low values 1 | S. cerevisiae deletion strains, locus YLR370C, strain arc18, hits give low values 1 | S. cerevisiae deletion strains, locus YLR371W, strain rom2, hits give low values 0.994 | S. cerevisiae deletion strains, locus YLR384C, strain iki3, hits give low values 0.993 | S. cerevisiae deletion strains, locus YLR418C, strain cdc73, hits give low values 0.98 | S. cerevisiae deletion strains, locus YML016C, strain PPZ1, hits give low values 1.02 | S. cerevisiae deletion strains, locus YML032C, strain rad52, hits give low values 0.991 | S. cerevisiae deletion strains, locus YML120C, strain ndi1, hits give low values 0.998 | S. cerevisiae deletion strains, locus YML124C, strain tub3, hits give low values 0.994 | S. cerevisiae deletion strains, locus YMR058W, strain fet3, hits give low values 1.01 | S. cerevisiae deletion strains, locus YMR078C, strain ctf18, hits give low values 0.988 | S. cerevisiae deletion strains, locus YMR125W, strain sto1, hits give low values 1 | S. cerevisiae deletion strains, locus YMR129W, hits give low values 0.996 | S. cerevisiae deletion strains, locus YMR205C, strain PFK2, hits give low values 1.04 | S. cerevisiae deletion strains, locus YMR223W, strain ubp8, hits give low values 0.999 | S. cerevisiae deletion strains, locus YMR231W, strain pep5, hits give low values 0.999 | S. cerevisiae deletion strains, locus YMR307W, strain GAS1, hits give low values 1.01 | S. cerevisiae deletion strains, locus YNL067W, strain RPL9B, hits give low values 0.993 | S. cerevisiae deletion strains, locus YNL071W, strain lat1, hits give low values 1 | S. cerevisiae deletion strains, locus YNL183C, strain NPR1, hits give low values 0.964 | S. cerevisiae deletion strains, locus YNL209W, strain ssb2, hits give low values 0.997 | S. cerevisiae deletion strains, locus YNL233W, strain BNI4, hits give low values 1.02 | S. cerevisiae deletion strains, locus YNL248C, strain rpa49, hits give low values 1 | S. cerevisiae deletion strains, locus YNL250W, strain rad50, hits give low values 0.985 | S. cerevisiae deletion strains, locus YNL271C, strain bni1, hits give low values 0.988 | S. cerevisiae deletion strains, locus YNL298W, strain CLA4, hits give low values 0.991 | S. cerevisiae deletion strains, locus YNL307C, strain MCK1, hits give low values 0.992 | S. cerevisiae deletion strains, locus YNL322C, strain KRE1 (second series), hits give low values 1.01 | S. cerevisiae deletion strains, locus YNR049C, strain mso1, hits give low values 0.997 | S. cerevisiae deletion strains, locus YNR052C, strain pop2, hits give low values 0.988 | S. cerevisiae deletion strains, locus YOL006C, strain TOP1, hits give low values 1.08 | S. cerevisiae deletion strains, locus YOL012C, strain htz1 0.654 | S. cerevisiae deletion strains, locus YOL147C, strain pex11, hits give low values 0.984 | S. cerevisiae deletion strains, locus YOR001W, strain rrp6, hits give low values 0.989 | S. cerevisiae deletion strains, locus YOR061W, strain CKA2, hits give low values 1.01 | S. cerevisiae deletion strains, locus YOR069W, strain VPS5, hits give low values 1 | S. cerevisiae deletion strains, locus YOR070C, strain gyp1, hits give low values 1.01 | S. cerevisiae deletion strains, locus YOR080W, strain dia2, hits give low values 1 | S. cerevisiae deletion strains, locus YOR083W, strain WHI5, hits give low values 1.04 | S. cerevisiae deletion strains, locus YOR106W, strain vam3, hits give low values 1.03 | S. cerevisiae deletion strains, locus YOR136W, strain idh2, hits give low values 0.994 | S. cerevisiae deletion strains, locus YOR144C, strain elg1, hits give low values 0.992 | S. cerevisiae deletion strains, locus YOR184W, strain ser1, hits give low values 1.01 | S. cerevisiae deletion strains, locus YOR231W, strain MKK1, hits give low values 1.01 | S. cerevisiae deletion strains, locus YOR265W, strain rbl2, hits give low values 1 | S. cerevisiae deletion strains, locus YOR270C, strain vph1, hits give low values 0.989 | S. cerevisiae deletion strains, locus YOR290C, strain snf2, hits give low values 1.04 | S. cerevisiae deletion strains, locus YOR316C, strain cot1, hits give low values 0.993 | S. cerevisiae deletion strains, locus YPL051W, strain arl3, hits give low values 1.02 | S. cerevisiae deletion strains, locus YPL078C, strain atp4, hits give low values 1.01 | S. cerevisiae deletion strains, locus YPL106C, strain sse1, hits give low values 1.03 | S. cerevisiae deletion strains, locus YPL240C, strain hsp82, hits give low values 0.988 | S. cerevisiae deletion strains, locus YPL241C, strain CIN2, hits give low values 1.01 | S. cerevisiae deletion strains, locus YPL256C, strain CLN2, hits give low values 0.986 | S. cerevisiae deletion strains, locus YPR119W, strain clb2, hits give low values 1 | S. cerevisiae deletion strains, locus YPR141C, strain kar3, hits give low values 0.993 | S. cerevisiae deletion strains, locus YPR163C, strain tif3, hits give low values 0.991 | S. cerevisiae deletion strains, locus YPR167C, strain met16, hits give low values 0.991 | S. cerevisiae deletion strains, strain wtn01, hits give low values 0.976 | S. cerevisiae strains, strain wild type, hits give low values 1.01
